These results are taken from ChEMBL document CHEMBL1157539, “Thousands of chemical starting points for antimalarial lead identification” (Nature, 2010).

Usually Inhibition stands for the drop in the measured response relative to a control, in per cent. A lower Inhibition goes with little suppression.

Holding throughout (type): functional
The test system of assay [1] is Plasmodium falciparum. The experiment in a line: GSK_TCMDC: Inhibition of Plasmodium falciparum 3D7 in whole red blood cells, using parasite LDH activity as an index of growth. Test compounds present at 2uM.
The test system of assay [2] is Plasmodium falciparum. The experiment in a line: GSK_TCMDC: Inhibition of Plasmodium falciparum Dd2 in whole red blood cells, using parasite LDH activity as an index of growth. Test compounds present at 2uM.
Another assay concerns HepG2. The assay is described as follows: GSK_TCMDC: Percent inhibition of human HepG2 cell line. Test compounds present at 10uM.

`CCOC(=O)c1ccc(NC(=O)N[C@@H](Cc2ccc(O)cc2)C(=O)NC2CCN(Cc3ccc4c(c3)OCO4)CC2)cc1.O=C(O)C(F)(F)F`: the Inhibition in the assay with Plasmodium falciparum [1] is 86%; in the assay with Plasmodium falciparum [2] it was 24%; with HepG2, 0%.
`COc1ccc(Nc2ncc(OC)c(Nc3ccccc3C(N)=O)n2)cc1N1CCN(C)CC1.O=CO`: the values for the Inhibition with Plasmodium falciparum [1], in the assay with Plasmodium falciparum [2] and in the assay with HepG2 were 100%, 96% and 63%, respectively.
Regarding `Cc1cc(=NN=Cc2ccccc2)c2cc(C(F)(F)F)ccc2[nH]1`, the results for the Inhibition in the assay on Plasmodium falciparum [1], in the assay with Plasmodium falciparum [2] and with HepG2 were 100%, 97% and 30%, respectively.
`CN1CCN(CCCN(Cc2ccc(-c3cccc(CNCc4ccc5c(c4)OCO5)c3)cc2)C(=O)Nc2ccccc2)CC1.O=C(O)C(F)(F)F`: the Inhibition in the assay with Plasmodium falciparum [1] stood at 100%; in the assay with Plasmodium falciparum [2], 87%; with HepG2, 51%.
With `O=C(/C=C/c1ccc(Cl)c(Cl)c1)NCCCCCN1CCC(NC(=O)Nc2ccc(Cl)c(C(F)(F)F)c2)CC1`, the Inhibition in the assay with Plasmodium falciparum [1] is on record as 99%; in the assay with Plasmodium falciparum [2], 19%; in the assay with HepG2, 76%.
As for `COc1ccccc1-n1c(SCC(=O)c2ccc3c(c2)CC(=O)N3C)nnc1-c1cccs1`, the Inhibition in the assay on Plasmodium falciparum [1] turned out to be 95%; in the assay on Plasmodium falciparum [2], 55%; in the assay with HepG2, 7%.
Take `CC(C)CCN1CCCN(Cc2cccc(NC(=O)c3ccc(-c4ccccc4)cc3)c2)CC1.O=C(O)C(F)(F)F`: the Inhibition was found to be 92% with Plasmodium falciparum [1], 21% with Plasmodium falciparum [2] and 27% with HepG2.
Take `CN1CCN(CC(=O)Nc2cccc(-c3cccc(-c4nc5cc(C(F)(F)F)ccc5[nH]4)c3)c2)CC1`: the figures for the Inhibition in the assay on Plasmodium falciparum [1], with Plasmodium falciparum [2] and with HepG2 were 100%, 98% and 26%, respectively.
Take `O=C(Nc1nc2cc(S(=O)(=O)NCCCN3CCOCC3)ccc2n1CCCn1ccnc1)c1ccc(Cl)cc1.O=C(O)C(F)(F)F`: the Inhibition is 95% with Plasmodium falciparum [1], 0% with Plasmodium falciparum [2] and 0% with HepG2.
For `COc1ccc2[nH]c(C)cc(=NN=Cc3cc(OC)c(OC)cc3OC)c2c1`, the values for the Inhibition with Plasmodium falciparum [1], with Plasmodium falciparum [2] and in the assay with HepG2 were 100%, 56% and 1%, respectively.
For `C#CCOc1ccc2ccccc2c1CNCCCCCCNCc1c(OCC#C)ccc2ccccc12.CS(=O)(=O)O`, the Inhibition with Plasmodium falciparum [1] is on record as 100%; in the assay on Plasmodium falciparum [2] it was 98%; in the assay with HepG2, 100%.
As for `O=C(Nc1ccc(OC2CCN(Cc3ccc(F)cc3)CC2)c(Cl)c1)c1ccco1.O=C(O)C(F)(F)F`, the Inhibition is reported as 95% in the assay on Plasmodium falciparum [1], 95% in the assay with Plasmodium falciparum [2] and 2% in the assay on HepG2.
Regarding `Cc1cccc2nc(-c3ccc(-c4cccc(CNCCN(C)C)c4)cc3)[nH]c12.O=C(O)C(F)(F)F`, the results for the Inhibition in the assay with Plasmodium falciparum [1], in the assay with Plasmodium falciparum [2] and with HepG2 were 100%, 98% and 6%, respectively.
As for `CCCN1CCN(CCCNC(=O)c2cc3c(-c4ccc(Cl)cc4)nn(C)c3s2)CC1`, the Inhibition with Plasmodium falciparum [1] turned out to be 88%; in the assay with Plasmodium falciparum [2] it was 20%; in the assay with HepG2 it was 46%.
On to `CNC(=O)C1Cc2c([nH]c3cc(Br)ccc23)C2(CCN(CCc3ccccc3)CC2)N1` (stereo not drawn), for which the Inhibition is reported as 100% with Plasmodium falciparum [1], 31% in the assay with Plasmodium falciparum [2] and 10% with HepG2.
`CCNc1cc(C)nc(Nc2ccc(NC(=O)Cc3ccc(OC)cc3)cc2)n1`: the Inhibition with Plasmodium falciparum [1] is 100%; in the assay on Plasmodium falciparum [2], 47%; with HepG2, 30%.
Taken in the same sequence, the figures for `COc1ccc(-c2ccc(NC(=O)c3cccc(Cl)c3)cc2)cc1CN1CCCN(C)CC1.O=C(O)C(F)(F)F` were 95%, 50% and 48%.
With `Cc1c(C)n(C2CCCC2)c2ncnc(OC3CCN(CC(=O)NC4CC4)CC3)c12`, the Inhibition in the assay with Plasmodium falciparum [1] stood at 95%; with Plasmodium falciparum [2], 92%; with HepG2, 13%.
As for `COc1cc(OC)c(NC(=O)C2c3ccccc3C(=O)N(C)C2c2cccs2)cc1Cl` (stereo not drawn), the Inhibition is 99% in the assay on Plasmodium falciparum [1], 52% in the assay with Plasmodium falciparum [2] and 4% with HepG2.
Taken in the same sequence, the figures for `COc1ccccc1NC(=O)Nc1ccc(-c2ccc(-c3nc4cccc(C)c4[nH]3)s2)cc1` were 100%, 99% and 71%.
Regarding `COc1cc2nc(N3CCC(CNC(=O)c4cc(Br)c(Br)s4)CC3)nc(N)c2cc1OC.O=C(O)C(F)(F)F`, the Inhibition turned out to be 100% with Plasmodium falciparum [1], 97% with Plasmodium falciparum [2] and 22% in the assay on HepG2.
Regarding `C(=N\Nc1nccc2sc(-c3ccccc3)cc12)/c1cccnc1`, the Inhibition in the assay on Plasmodium falciparum [1] was determined as 97%; with Plasmodium falciparum [2], 10%; with HepG2, 0%.
As for `CCNc1cc(CC)nc(Nc2ccc(C)cc2)n1`, the Inhibition in the assay on Plasmodium falciparum [1] was 100%; in the assay with Plasmodium falciparum [2], 24%; in the assay with HepG2, 22%.
On to `CN(C)CCOc1cc(O)c2c(c1)OC(C)(C)C=C2c1cccs1`, for which the Inhibition is recorded as 99% with Plasmodium falciparum [1], 10% in the assay on Plasmodium falciparum [2] and 29% with HepG2.
Taken in the same sequence, the figures for `Cc1cc(Nc2ccc3ccccc3c2)n2ncnc2n1` were 96%, 95% and 11%.
As for `CCCCC1(c2ccc(F)cc2)NC(=O)N(CC(=O)c2cc(C)n(Cc3ccco3)c2C)C1=O` (stereo not drawn), the Inhibition with Plasmodium falciparum [1] is 82%; in the assay with Plasmodium falciparum [2] it was 28%; in the assay on HepG2, 6%.
As to `COC(=O)C(Cc1ccccc1)C(CSCc1ccc(OC)cc1)C(=O)N[C@@H](C(=O)OC(C)(C)C)c1ccc(C(C)(C)C)cc1` (stereo partly drawn), the Inhibition in the assay with Plasmodium falciparum [1] worked out at 93%; with Plasmodium falciparum [2] it was 44%; in the assay on HepG2, 0%.
Taken in the same sequence, the figures for `CNC(=N)c1ccc(NC(=O)Nc2ccc(C(=N)NC)cc2)cc1.Cl` were 84%, 71% and 0%.
With `CN1CCN(Cc2c(O)ccc3c(=O)c(Oc4ccc(C(C)(C)C)cc4)c(C(F)(F)F)oc23)CC1`, the figures for the Inhibition with Plasmodium falciparum [1], with Plasmodium falciparum [2] and with HepG2 were 99%, 88% and 0%, respectively.
Turning to `O=C(Nc1cccc(N2CCC(NCCCc3ccncc3)CC2)c1)c1cccc(C(F)(F)F)c1`, the Inhibition with Plasmodium falciparum [1] amounted to 96%; in the assay on Plasmodium falciparum [2] it was 50%; in the assay on HepG2 it was 11%.
With `CC(=O)O.Nc1nc(N)c2cc3ccc(OCc4ccccc4)cc3nc2n1`, the Inhibition was found to be 100% in the assay on Plasmodium falciparum [1], 75% with Plasmodium falciparum [2] and 78% in the assay with HepG2.
